Assay results reported in PubChem BioAssay (EPA / NIEHS).
Values joined by “and” are separate entries in the source; they are usually repeats but may differ in a detail not shown here. Equal values may be shown once. Inconclusive results are not listed. Where a structure was tested more than once in an assay, its records may differ in their call. Active and inactive are the calls of the source. How the source made its calls: active means hit-call score of the fitted dose curve at least 0.9, where 1 is the maximum; inconclusive means response in the unintended direction; inactive means score below 0.9.

Molecular target: human Opioid Receptor Mu (Opiate Mu), OPRM1 (gene 4988) (UniProt P35372)
Assay: NVS_GPCR_hOpiate_mu: NovaScreen (NVS) G Protein-Coupled Receptor Assay for human Opioid Receptor Mu (Opiate Mu) (AID 2283290);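 further: hits lower bound tracer signal versus DMSO meaning displacement of the ligand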
Protocol: NVS_GPCR_hOpiate_mu is a biochemical, single-readout assay that uses extracted gene-proteins from CHO in a cell-free assay. Measurements were taken 2.5 hours after chemical dosing in a 96-well plate.NVS_GPCR_hOpiate_mu is one of one assay component(s) measured or calculated from the NVS_GPCR_hOpiate_mu assay. It is designed to make measurements of radioligand binding, a form of binding reporter, as detected with scintillation counting signals by Filter-based radiodetection technology.Data from the assay component NVS_GPCR_hOpiate_mu was analyzed into 1 assay endpoint. This assay endpoint, NVS_GPCR_hOpiate_mu, was analyzed in the positive analysis fitting direction relative to DMSO as the negative control and baseline of activity. Using a type of binding reporter, loss-of-signal activity can be used to understand changes in the binding as they relate to the gene OPRM1. Furthermore, this assay endpoint can be referred to as a primary readout, because the performed assay has only produced 1 assay endpoint. To generalize the intended target to other relatable targets, this assay endpoint is annotated to the gpcr intended target family, where the subfamily is rhodopsin-like receptor.
Binding assays used specific radioligands (tritiated, iodinated) with non-radioactive competitive displacement ligands in agonist or antagonist protocols (as indicated) and various reference compounds and inhibitors to titrate specific binding to receptors and transporters. Most enzyme assays (CYPs, kinases, phosphatases, proteases, HDACs) used recombinant protein and specific substrates (fluorescence mostly, some colorimetric and radioactive) and inhibitors, followed by a biochemical separation of substrate and product. All assays for the biochemical HTS were initially run in duplicate at a single concentration (10 uM for CYP450 assays and 25 uM for all others). […] Each assay was run with positive and negative controls, and concurrent controls on every plate. The follow-up (secondary) screen tested active chemical-pairs in concentration series, as well as a few additional assays not tested in the primary screen, some selected negative inactives, and several cases re-run in the concentration series for confirmatory purposes.

Chain of human Opioid Receptor Mu (Opiate Mu), OPRM1 (gene 4988) (P35372 whole entry, looked up): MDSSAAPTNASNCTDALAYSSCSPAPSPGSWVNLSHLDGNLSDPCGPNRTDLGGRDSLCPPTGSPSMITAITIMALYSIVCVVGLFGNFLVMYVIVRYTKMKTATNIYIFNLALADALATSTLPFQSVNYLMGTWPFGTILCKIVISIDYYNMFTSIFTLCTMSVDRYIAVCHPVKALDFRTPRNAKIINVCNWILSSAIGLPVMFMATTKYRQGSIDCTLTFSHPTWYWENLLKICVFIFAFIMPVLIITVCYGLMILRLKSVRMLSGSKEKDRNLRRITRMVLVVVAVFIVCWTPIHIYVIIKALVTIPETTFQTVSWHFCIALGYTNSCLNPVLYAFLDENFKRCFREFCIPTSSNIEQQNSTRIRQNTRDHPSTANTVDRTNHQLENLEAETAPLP

SMILES	outcome	AC50
Nc1nc(=S)c2[nH]cnc2[nH]1	inactive	
O=C(N[C@@H](c1ccccc1)[C@@H]1CCCCN1)c1cccc(C(F)(F)F)c1Cl		10.8 µM (active)
Oc1ccccc1O	inactive	
CN(C)CCCN1c2ccccc2Sc2ccc(Cl)cc21		10.3 µM (active)
S=c1[nH]c2ccccc2s1	inactive	
CN(C)C(=O)NC1(c2ccccc2)CCN(CC[C@@]2(c3ccc(F)c(F)c3)CN(C(=O)c3ccccc3)CCO2)CC1		14.9 µM (active)
CSc1ccc(Oc2ccc(S(N)(=O)=O)cc2CN(C)C)cc1C		8.3 µM (active)
COC(=O)[C@H]1[C@H]2C[C@@H]3c4[nH]c5cc(OC)ccc5c4CCN3C[C@H]2C[C@@H](OC(=O)c2cc(OC)c(OC)c(OC)c2)[C@@H]1OC		7.12 µM (active)
Cc1occc(=O)c1O	inactive	
CN(C)C(=O)NC1(c2ccccc2)CCN(CCC[C@]2(c3ccc(Cl)c(Cl)c3)CCCN(C(=O)c3ccccc3)C2)CC1		3.14 µM (active)
COc1ccc(OC(F)(F)F)cc1CN[C@H]1CCCN[C@H]1c1ccccc1		7.3 µM (active)
CC(=O)O[C@]1(C(C)=O)CC[C@H]2[C@@H]3C=C(Cl)C4=CC(=O)[C@@H]5C[C@@H]5[C@]4(C)[C@H]3CC[C@@]21C	inactive	474 nM (active) and 612 nM (active)
CCCCC(CC)COP(=O)(OCC(CC)CCCC)OCC(CC)CCCC (stereo unspecified)	inactive	
Oc1ccc(O)cc1		15.3 µM (active)
CCCCCCCCCCCCCCOS(=O)(=O)O		8.03 µM (active)
